Laboratory results: PubChem BioAssay AID1159580 (chemical genetic matrix, 2015)
Screen size: about 5,500 compounds; about 2,000 (36%) were called active. About 18% were inconclusive and are not listed. Rule as the data show it: active = normalized growth mostly below about 0.91 (no sharp cut-off); inconclusive = no clear call, values can overlap the other calls; inactive = mostly above about 0.92. Some of the results follow.

Assay: chemical genetic growth profiling, strain panel (AID 1159580);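 also: tested at 20 µM; growth read once vehicle control cultures reached saturation at 30 °C; 1 = growth at the plate median or of vehicle wells; lower values mean less growth of the strain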
Settings: S. cerevisiae deletion strains, growth OD

Measured: normalized growth

N=C(N)c1ccccc1
inactive: locus YAL013W, strain DEP1, active compounds read low 1.01 | locus YAL040C, strain CLN3, active compounds read low 0.991 | locus YCL061C, strain MRC1 (second series), active compounds read low 1.01 | locus YDR150W, strain NUM1, active compounds read low 1 | locus YDR363W, strain ESC2, active compounds read low 1.01 | locus YER002W, strain NOP16, active compounds read low 1.02 | locus YNL153C, strain GIM3, active compounds read low 1.07 | locus YNL175C, strain NOP13, active compounds read low 0.999 | locus YNL197C, strain WHI3, active compounds read low 1.03 | locus YNL224C, strain SQS1, active compounds read low 1.01 | locus YNL322C, strain KRE1, active compounds read low 1.02 | locus YOR083W, strain WHI5 (second series), active compounds read low 1.06
